# Screening results (PubChem BioAssay)
# Nrf2 inh – Nrf2 qHTS screen for inhibitors. A549 ARE-Fluc reporter, luciferase luminescence, 18-24 h. Potency, µM (highest dose often 46 µM), for inactives: at the highest dose activity change, negative = inhibition, actives largely listed as inhibitors. 360,000 compounds, 2.1% hits; further: on the % scale 0 is the no-effect control and ±100 the full control effect; nearly all actives have a fitted effect of over 60% in size
#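 In this cell-based qHTS, ARE-driven firefly luciferase in A549 cells reports Nrf2 activity; the luminescent signal after BugLite lysis is the measured value, with a prior CellTiter-Fluor read for cell health.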
# TGFb SMAD3 inh – qHTS for Inhibitors of TGF-b. HepG2 CAGA-GFP TGF-b/SMAD3 reporter, GFP fluorescence, 18 h; TGF-beta stimulated, 500 pg/mL final. Potency, µM (top dose mostly 46.1 µM), without a hit: at the top dose activity, negative = inhibition, most hits filed as inhibitors. 410,000 compounds, 1.2% hits. AID 588855, 2011; further: on the % scale 0 is the no-effect control and ±100 the full control effect; nearly all actives have a fitted effect of over 65% in size
#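 Using HEPG2 CAGA-GFP reporter cells at 1000 cells/well, we pinned test compounds, stimulated with recombinant TGF-beta (500 pg/mL final) and measured total well GFP after 18 h.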
# Nrf2 activator – qHTS of Nrf2 Activators. 410,000 compounds, 0.31% hits. AREc32 ARE-luciferase reporter (MCF7-derived line), luminescence, 24 h. Potency, µM (highest dose often 46.1 µM), inactives show at the top dose activation, hits mostly activators; further: % of control where 0% means no effect; nearly all actives have a fitted effect of over 65% in size
#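 For detection, Steady-Glo was added and plates sat 30 min at RT; before that, AREc32_Fluc cells grown overnight in OPTI-MEM/5% FBS had been treated with 23 nL compound for 24 hr at 37 deg C.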
# HepG2 tox – qHTS for Inhibitors of TGF-b: Cytotox Counterscreen; HepG2 CAGA-GFP viability, ATP luminescence, 18 h; Potency, µM (series often up to 46.1 µM), for inactives: at the top dose activity change, negative = cytotoxicity, usual class: cytotoxic; 410,000 compounds, 0.76% hits; AID 588856, 2011
#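 CellTiter-Glo luminescence gave cytotoxicity after 18 hours at 37 degrees C. The cells were HepG2 CAGA-GFP in 1% FBS DMEM, stimulated with 500 pg/mL TGF-beta after compound addition. %Activity was normalised to no-cell wells (complete cell-killing) and DMSO (no toxicity), and curves were fitted and classified.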
# A549 viability – Nrf2 qHTS screen for inhibitors: counterscreen for cytotoxicity; A549 ARE-Fluc cells, CellTiter-Fluor viability, 18-24 h; Potency, µM (series often up to 46 µM), for inactives: top-dose activity change, negative = cytotoxicity, most hits filed as inhibitors; 390,000 compounds, 0.16% hits; AID 504648, 2011; further: on the % scale 0 is the no-effect control and ±100 the full control effect
#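 A549 ARE-Fluc cells in 5% FBS OPTI-MEM, 5000 cells/well, rested 2 h then exposed to compounds in concentration-response for 18-24 h at 37 °C. Viability by CellTiter-Fluor fluorescence (Ex 405/Em 525) after 30 min; luciferase luminescence (BugLite, 15 min, RT) read afterwards.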
# Numbers without * were called inactive; ? = inconclusive; nt = no result shown; [ ] = another dose, or the depositor's remark. Hits are enriched below; roughly 3.6% of the tested compounds scored in any of these assays. The call rests on the fitted dose curve; in most records, active means well fitted curve in the direction sought with a large enough effect; inconclusive means small, poorly fitted or top-dose-only effect, or another doubt; inactive means no such curve, though single readings can be large; an effect the other way counts as inactive or inconclusive. Potency means the concentration at half of the fitted maximal effect.
SMILES,Nrf2 inh,TGFb SMAD3 inh,Nrf2 activator,HepG2 tox,A549 viability
COc1ccccc1CNc1nc(NCc2ccccc2F)c2sccc2n1,nt,12.6µM*,0.7%[9.22 µM],-120.9%,nt
O=C(N/N=C/c1ccc(OC2CSC2)cc1)c1ccccc1,23.9%,-8.5%,0.6%,-24.8%,0.3%
CCC(CC)C1C(C#N)=C(N)Oc2n[nH]c(C)c21 (centres undefined),-17.1%,9.1%,?,-60.2%,-1.0%
Cc1ccc(NC(=O)COc2ccccc2)cc1S(=O)(=O)N1CCCCC1,nt,-2.6%,0.3%,1.9%,nt
CCN1C(=O)Nc2cccc3cccc1c23,8.2µM*,-1.4%,?,-34.0%,1.9%
CN1CC(c2ccc(Cl)c(Cl)c2)[C@@]2(COc3ccccc3C2=O)[C@@]12C(=O)Nc1ccccc12 (some centres undefined),18.4µM*,0.8%,0.1%,-10.2%,?
Cc1ccc(CN(Cc2ccco2)C(=O)c2oc3ccc(C)cc3c2C)cc1,?,?,11.6%,-27.1%,4.1%
O=c1cc(-c2ccccc2Cl)oc2cccc(O)c12,0.8%,-2.6%,7.2%,-15.2%,-1.2%
Nc1ncnc2c1ncn2C1O[C@H](CO)[C@@H](O)[C@@H]1O (some centres undefined),0.5%,3.0%,0.0%,25.8%,-11.2%
COc1ccc(N2N=NN(C(C)C)C2=C(Cl)c2nnnn2-c2ccc(OC)cc2)cc1,23.7%,?,15.8µM*,-58.7%,-3.4%
CC(C)c1ccc(/C=C(\C#N)c2nc(-c3ccc(O)cc3)cs2)cc1,6.1%,?,-3.7%,17.8µM*,-3.2%
Cn1c(NCc2ccccc2)nc2cc(-c3cccc(C(F)(F)F)c3)sc2c1=O,nt,4.2%,?,-6.9%,nt
O=C(O)CCn1cc(/C=C/C(=O)c2ccc(Cl)cc2)c(-c2ccc(Br)cc2)n1,?,?,?,15.8µM*,-1.1%
COc1cccc(OCC(=O)NN=C2c3ccccc3-c3ccccc32)c1,18.4µM*,0.3%,-0.7%,-30.1%,1.9%[1.84 µM]
COc1cccc(-c2nnc3sc(C4CCCCC4)nn23)c1,?,?,-1.1%,-28.1%,1.9%
Cc1ccc(C)c(N2CCN(C(=O)CCCOc3cc(=O)n(C)c4ccccc34)CC2)c1,23.1µM*,-25.5%,-0.1%,-6.5%,?
CCN(CC)S(=O)(=O)c1cc(NC(=O)CSc2nc3c(cc2C#N)C(=O)CC(C)(C)C3)ccc1C,18.4µM*,-28.4%,8.1%,6.9%,?
COc1ccc(/C=N/NS(=O)(=O)c2ccc(C)cc2)cc1,0.9%,10.0%,-0.4%,-25.1%,2.6%
C#Cc1cccc(Nc2nc(NCc3ccccc3OC)nc3ccsc23)c1,nt,11.2µM*,-2.2%,-53.8%,nt
CC(C)(CNC(=O)c1sc2cc(Cl)ccc2c1Cl)N1CCOCC1,?,-15.2%,0.7%,-27.1%,0.2%
c1ccc(Oc2cccc3cccnc23)nc1,0.0%,5.7%,-0.2%,0.1%,2.4%
O=C1C[C@H](c2ccc(O)cc2)Oc2cc(O[C@@H]3O[C@H](CO)[C@@H](O)[C@H](O)[C@H]3O)cc(O[C@@H]3O[C@H](CO)[C@@H](O)[C@H](O)[C@H]3O)c21,5.5%,5.7%,0.0%,-4.2%,-0.1%
CCCCNC(=O)CC1N=C2c3ccccc3N=C(SCC(=O)Nc3ccccc3OC)N2C1=O (centres undefined),18.4µM*,-22.4%,0.1%,8.0%,-22.7%
O=C(COc1ccccc1Cl)Nc1cccc(S(=O)(=O)N2CCCC2)c1,?,-6.7%,2.5%,-29.2%,-7.5%
Cc1onc(-c2c(F)cccc2Cl)c1C(=O)OCC(=O)NCc1ccccc1,0.0%,4.5%,-0.5%,-4.9%,4.7%
O=C(N/N=C/c1cc2c(cc1Br)OCO2)c1ccccn1,?,1.0%,3.7%,-14.4%,0.1%
Cc1cc(C(=O)O[C@H]2[C@H](Cc3ccccc3)NS(=O)(=O)[C@H]3C[C@@H]4C=C[C@]23O4)ccc1[N+](=O)[O-],-15.0%,?,6.3%,2.3%,-11.6%
CCOC(=O)C(=CNc1ccc2c(c1)nnn2-c1ccc(Cl)cc1)C(=O)OCC,29.1µM*,7.6%,4.1%,16.2%,?
